Data reported in PubChem BioAssay (NCATS).
Inconclusive results are not listed. Active and inactive are the calls of the source. Unless noted, calls come from the whole dose curve; as a rule, active = well fitted cell-killing curve with a large enough effect; inconclusive = small, poorly fitted or top-dose-only effect; inactive = flat fitted curve, though single readings scatter.

Tests used:
[1] = Cell Viability - LYMP2-007 (AID 979);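 note: cells exposed to compound for 24 h before reading; 0% = DMSO only and the negative end = 92 µM tetraoctylammonium bromide; nearly all actives have a fitted effect of over 60% in size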
In short: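 Measured via luciferase-based ATP quantitation: lymphoblastoid cells, 24 hr compound exposure at 37 C, AC50 from Hill fits.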

[2] = Cell Viability - LYMP2-008 (AID 980);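 note: cells exposed to compound for 24 h at 37 °C; % is set by controls: 0 for no effect and ±100 for the full control effect; nearly all actives have a fitted effect of over 60% in size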
In short: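 Measured: ATP-dependent luminescence, proportional to viable cell number, in human lymphoblastoid cells treated 24 hr with compound in complete culture medium. Values are AC50s from Hill-equation modelling of qHTS titrations.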

[3] = Cell Viability - LYMP2-010 (AID 981); note: % is set by controls: 0 for no effect and ±100 for the full control effect; nearly all actives have a fitted effect of over 55% in size
In short: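 This 24 hr viability screen uses LYMP2-010 lymphoblastoid cells, quantifies ATP via luciferase luminescence, and derives AC50 from Hill fits of qHTS concentration-response data.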

[4] = Cell Viability - LYMP2-014 (AID 983);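 note: series mostly up to about 92 µM; cells exposed to compound for 24 h at 37 °C; plate controls were DMSO only for no effect and 92 µM tetraoctylammonium bromide for full effect; nearly all actives have a fitted effect of over 50% in size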
In short: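 Quantitative HTS in lymphoblastoid cells: 24 hr compound exposure, then CellTiter-Glo ATP luminescence. Positive control was tetraoctylammonium bromide, 6.4pM to 92 uM.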

[5] = Cell Viability - LYMP2-016 (AID 984); note: % is set by controls: 0 for no effect and ±100 for the full control effect; nearly all actives have a fitted effect of over 55% in size
In short: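 Cells were seeded at 2500 per well and rested 5 hr before a 24 hr compound exposure at 37 C. Viability was then gauged as cellular ATP by luciferase luminescence, with AC50 values fitted to the Hill equation.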

[6] = Cell Viability - LYMP2-018 (AID 985);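 note: plate controls were DMSO only for no effect and tetraoctylammonium bromide at 92 µM for full effect; nearly all actives have a fitted effect of over 50% in size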
In short: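 In this qHTS viability assay, cells are treated for 24 hr and cellular ATP is quantified by luciferase-based luminescence, with tetraoctylammonium bromide as positive control.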

[7] = Cell Viability - LYMP2-020 (AID 986);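 note: series mostly up to about 92 µM; cells exposed to compound for 24 h at 37 °C; plate controls were DMSO only for no effect and tetraoctylammonium bromide at 92 µM for full effect; nearly all actives have a fitted effect of over 55% in size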
In short: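 Cells at 2500 per well receive a 24 hr compound exposure at 37 C. Viability is measured as ATP-dependent luciferase luminescence, with AC50 modeled from qHTS concentration-response curves.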

[8] = Cell Viability - LYMP2-022 (AID 987);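 note: 0% = DMSO alone and full effect = tetraoctylammonium bromide at 92 µM; nearly all actives have a fitted effect of over 55% in size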
In short: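 In this qHTS cytotoxicity screen, compound titrations were incubated 24 hr at 37 C with human lymphoblastoid cells in complete medium. Luciferase-based ATP luminescence provided the viability signal.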

[9] = Cell Viability - LYMP2-024 (AID 988);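 note: plate controls were DMSO only for no effect and 92 µM tetraoctylammonium bromide for full effect; nearly all actives have a fitted effect of over 60% in size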
In short: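 Cells at 2500 per well received compound for 24 hr after a 5 hr settling period. Viability was scored by CellTiter-Glo luminescence, with AC50 from Hill fits.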

[10] = Cell Viability - LYMP2-026 (AID 989);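 note: cells exposed to compound for 24 h at 37 °C; % is set by controls: 0 for no effect and ±100 for the full control effect; nearly all actives have a fitted effect of over 50% in size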
In short: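 Acute toxicity screen in complete culture medium, with 24 hr compound exposure at 37 C. Viability read as cellular ATP via luciferase reaction, with tetraoctylammonium bromide (6.4pM to 92 uM) as positive control.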

[11] = Cell Viability - LYMP1-002 - Assay at 24 hr (AID 993); note: % is set by controls: 0 for no effect and ±100 for the full control effect
In short: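 Viability was judged from intracellular ATP using a luciferase read-out, following a 24-hour compound incubation at 37 C of lymphoblastoid cells seeded at 2500 per well. Concentration-response data were fitted to the Hill equation for AC50.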

[12] = Cell Viability - LYMP1-002 - Assay at 40 hr (AID 994);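 note: 0% = DMSO only and full inhibition = 92 µM tetraoctylammonium bromide; nearly all actives have a fitted effect of over 60% in size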
In short: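 Concentration-dependent ATP loss after 40 hr treatment at 37 C defined toxicity; AC50 values were obtained by fitting the standard Hill equation.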

[13] = qHTS Assay for Identification of Small Molecule Inducers of Hypoxia Response (AID 2120; active = well fitted curve in the direction sought with a large enough effect in the signal ratio, with a control signal flat, not every such curve was filed as active; the % refers to the signal ratio; note: 0% is about no effect)
In short: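 HRE-bla ME-180, 2500 cells/well, 0.5% dialyzed FBS medium; cpd titration, 17 h 37 degrees C; CCF4 2.5 h RT; Ex 405, Em 460/530 ratio -> %Activity, AC50.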

[14] = target: Glucocorticoid receptor (Homo sapiens) (UniProt P04150); test: qHTS assay for small molecule agonists of glucocorticoid receptor signaling (AID 588532; active = well fitted curve in the direction sought with a large enough effect in the signal ratio, with a control signal flat; the % refers to the signal ratio;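 note: 100% = dexamethasone at 0.1 µM and 0% = DMSO only wells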); settings: HeLa MMTV-bla, beta-lactamase ratio, agonist, 18 h; stronger effect = higher value; percent of dexamethasone control, DMSO zero
Sequence of Glucocorticoid receptor (Homo sapiens) (P04150 whole entry, looked up): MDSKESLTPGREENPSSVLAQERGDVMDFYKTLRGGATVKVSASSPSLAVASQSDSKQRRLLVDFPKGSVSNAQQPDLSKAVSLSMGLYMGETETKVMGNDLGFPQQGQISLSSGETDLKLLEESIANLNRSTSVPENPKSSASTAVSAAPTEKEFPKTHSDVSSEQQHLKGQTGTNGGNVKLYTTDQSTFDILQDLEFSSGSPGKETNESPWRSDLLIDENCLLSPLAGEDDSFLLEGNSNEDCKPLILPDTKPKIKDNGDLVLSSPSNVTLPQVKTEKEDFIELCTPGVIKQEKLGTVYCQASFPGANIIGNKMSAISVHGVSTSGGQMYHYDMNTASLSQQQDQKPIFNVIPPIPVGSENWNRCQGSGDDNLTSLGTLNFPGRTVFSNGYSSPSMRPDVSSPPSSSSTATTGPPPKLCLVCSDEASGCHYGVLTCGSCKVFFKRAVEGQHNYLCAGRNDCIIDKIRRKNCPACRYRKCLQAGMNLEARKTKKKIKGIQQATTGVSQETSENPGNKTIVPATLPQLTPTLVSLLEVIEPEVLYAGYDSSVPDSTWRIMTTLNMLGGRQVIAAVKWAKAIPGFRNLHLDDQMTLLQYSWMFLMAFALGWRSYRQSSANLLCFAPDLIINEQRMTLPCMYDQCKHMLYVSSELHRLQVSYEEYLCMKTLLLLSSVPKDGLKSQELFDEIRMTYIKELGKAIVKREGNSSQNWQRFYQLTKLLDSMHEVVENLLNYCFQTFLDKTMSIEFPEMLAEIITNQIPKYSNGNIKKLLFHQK
In short: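 Using MMTV-bla HeLa cells in medium with 1% stripped FBS and 25 mM HEPES, compounds were titrated and incubated overnight-length (18 h). Beta-lactamase cleavage of CCF4 was quantified by dual-emission fluorescence.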

[15] = target: Glucocorticoid receptor (Homo sapiens) (UniProt P04150); test: qHTS assay for small molecule antagonists of glucocorticoid receptor signaling (AID 588533; active = well fitted inhibition curve with a large enough effect in the signal ratio, with a control signal flat, not every such curve was filed as active; the % refers to the signal ratio;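 note: cells stimulated with 2 nM dexamethasone as agonist; % is set by controls: 0 for no effect and ±100 for the full control effect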)
In short: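 Antagonist-mode qHTS: compound titrations added to GRE-bla HeLa cells, then dexamethasone 2 nM final; 18 h, 37 C. CCF4 FRET fluorescence normalized to dexamethasone and DMSO; IC50 from Hill fit.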

[16] = target: Peroxisome proliferator-activated receptor delta (Homo sapiens) (UniProt Q03181); test: qHTS assay for small molecule agonists of peroxisome proliferator-activated receptor delta signaling (AID 588534; calls by dose curve;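 note: 0% = DMSO basal wells and 100% = positive control agonist at 10 µM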)
Sequence of Peroxisome proliferator-activated receptor delta (Homo sapiens) (Q03181 whole entry, looked up): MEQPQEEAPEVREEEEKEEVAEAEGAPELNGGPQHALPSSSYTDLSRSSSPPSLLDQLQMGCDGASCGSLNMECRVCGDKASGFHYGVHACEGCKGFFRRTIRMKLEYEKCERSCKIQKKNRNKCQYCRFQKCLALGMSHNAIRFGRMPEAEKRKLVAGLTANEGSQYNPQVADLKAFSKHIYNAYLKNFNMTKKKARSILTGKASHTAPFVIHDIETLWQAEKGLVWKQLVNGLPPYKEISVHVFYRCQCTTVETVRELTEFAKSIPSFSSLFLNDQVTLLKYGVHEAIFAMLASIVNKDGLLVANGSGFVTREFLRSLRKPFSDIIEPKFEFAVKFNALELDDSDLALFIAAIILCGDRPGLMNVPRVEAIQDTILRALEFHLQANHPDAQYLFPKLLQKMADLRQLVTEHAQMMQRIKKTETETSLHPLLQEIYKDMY
In short: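 EC50 and efficacy values derive from Hill fits of a concentration series in a beta-lactamase reporter cell assay. Exposure is 18 hrs at 37 C, with CCF4 fluorescence as the readout.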

[17] = qHTS assay for small molecule antagonists of peroxisome proliferator-activated receptor delta signaling (AID 588535; active = well fitted inhibition curve with a large enough effect in the signal ratio, with a control signal flat, not every such curve was filed as active; the % refers to the signal ratio;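 for max response: cells co-treated with a PPAR-delta agonist as stimulator during compound exposure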); settings: HEK293T PPARd-UAS-bla, beta-lactamase FRET ratio, 18 h; 460 nm channel
In short: (§1)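 Antagonist-mode qHTS using GeneBLAzer PPAR-delta-UAS-bla HEK293T cells; compound exposure 18 hrs at 37 C over a titration. Ratiometric CCF4 fluorescence at 460/530 nm; concentration-response points fitted to the Hill equation.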

[18] = target: Peroxisome proliferator-activated receptor delta (Homo sapiens) (UniProt Q03181); test: as above
In short: as §1

[19] = target: Peroxisome proliferator-activated receptor gamma (Homo sapiens) (UniProt P37231); test: qHTS assay for small molecule agonists of peroxisome proliferator-activated receptor gamma signaling (AID 588536; active = well fitted curve in the direction sought with a large enough effect in the signal ratio, with a control signal flat, not every such curve was filed as active; the % refers to the signal ratio;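 note: 0% = DMSO basal wells and 100% = rosiglitazone at 2 µM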)
Sequence of Peroxisome proliferator-activated receptor gamma (Homo sapiens) (P37231 whole entry, looked up): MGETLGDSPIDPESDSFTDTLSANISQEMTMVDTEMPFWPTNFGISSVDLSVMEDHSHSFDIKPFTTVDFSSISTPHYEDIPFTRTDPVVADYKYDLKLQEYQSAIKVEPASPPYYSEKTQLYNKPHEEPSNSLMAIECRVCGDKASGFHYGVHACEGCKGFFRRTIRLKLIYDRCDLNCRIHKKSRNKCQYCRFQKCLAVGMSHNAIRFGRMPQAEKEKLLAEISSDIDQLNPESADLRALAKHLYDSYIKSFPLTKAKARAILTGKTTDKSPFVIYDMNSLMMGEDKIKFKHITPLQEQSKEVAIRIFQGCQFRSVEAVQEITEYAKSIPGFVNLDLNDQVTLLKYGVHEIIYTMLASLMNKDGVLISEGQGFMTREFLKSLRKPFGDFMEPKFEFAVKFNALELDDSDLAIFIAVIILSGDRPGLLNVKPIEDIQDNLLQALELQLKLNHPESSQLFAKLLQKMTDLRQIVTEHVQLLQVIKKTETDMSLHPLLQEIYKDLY
In short: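 This is an agonist-mode beta-lactamase reporter assay in HEK293 PPAR-gamma-UAS-bla cells with 1% charcoal/dextran FBS. Compound titrations ran 16 h at 37 C before CCF4 detection. EC50 and efficacy are Hill fits scaled to 2 uM rosiglitazone (100%) and DMSO basal.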

[20] = target: Peroxisome proliferator-activated receptor gamma (Homo sapiens) (UniProt P37231); test: qHTS assay for small molecule antagonists of peroxisome proliferator-activated receptor gamma signaling (AID 588537; active = well fitted inhibition curve with a large enough effect in the signal ratio, with a control signal flat, not every such curve was filed as active; the % refers to the signal ratio;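 note: reporter cells co-stimulated with 50 nM rosiglitazone agonist during compound treatment; % of control where 0% means no effect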)
In short: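 Cell-based beta-lactamase assay; GW9662 served as the antagonist control. Stimulation used rosiglitazone, final 50 nM, 16 h, 37 C.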

[21] = target: Vitamin D3 receptor (Homo sapiens) (UniProt P11473); test: qHTS assay for small molecule agonists of vitamin D receptor signaling (AID 588543; calls by dose curve;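 note: 0% = DMSO basal and 100% = reference agonist control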)
Sequence of Vitamin D3 receptor (Homo sapiens) (P11473 whole entry, looked up): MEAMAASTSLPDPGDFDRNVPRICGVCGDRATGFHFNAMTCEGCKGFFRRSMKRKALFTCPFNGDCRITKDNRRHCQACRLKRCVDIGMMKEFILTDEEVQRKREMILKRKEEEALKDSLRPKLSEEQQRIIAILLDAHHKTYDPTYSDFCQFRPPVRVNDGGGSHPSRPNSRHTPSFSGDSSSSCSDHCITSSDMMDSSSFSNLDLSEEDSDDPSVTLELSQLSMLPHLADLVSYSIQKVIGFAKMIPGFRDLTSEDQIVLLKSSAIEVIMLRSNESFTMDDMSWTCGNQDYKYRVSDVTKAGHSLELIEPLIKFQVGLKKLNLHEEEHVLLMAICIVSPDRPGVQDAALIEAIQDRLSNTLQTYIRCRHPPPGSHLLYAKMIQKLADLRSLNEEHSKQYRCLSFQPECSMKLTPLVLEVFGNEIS
In short: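 Reporter cells (HEK293T, VDR-UAS-bla) were seeded in medium with 2% charcoal-stripped serum and incubated 5 h, then compounds in concentration series were added for 16 h at 37 °C. Stimulation was scaled between DMSO basal and 50 nM 1α,25-dihydroxyvitamin D3.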

[22] = target: Thyroid hormone receptor beta (Homo sapiens) (UniProt P10828); test: qHTS assay for small molecule agonists of thyroid hormone receptor beta signaling (AID 588545; calls by dose curve)
Sequence of Thyroid hormone receptor beta (Homo sapiens) (P10828 whole entry, looked up): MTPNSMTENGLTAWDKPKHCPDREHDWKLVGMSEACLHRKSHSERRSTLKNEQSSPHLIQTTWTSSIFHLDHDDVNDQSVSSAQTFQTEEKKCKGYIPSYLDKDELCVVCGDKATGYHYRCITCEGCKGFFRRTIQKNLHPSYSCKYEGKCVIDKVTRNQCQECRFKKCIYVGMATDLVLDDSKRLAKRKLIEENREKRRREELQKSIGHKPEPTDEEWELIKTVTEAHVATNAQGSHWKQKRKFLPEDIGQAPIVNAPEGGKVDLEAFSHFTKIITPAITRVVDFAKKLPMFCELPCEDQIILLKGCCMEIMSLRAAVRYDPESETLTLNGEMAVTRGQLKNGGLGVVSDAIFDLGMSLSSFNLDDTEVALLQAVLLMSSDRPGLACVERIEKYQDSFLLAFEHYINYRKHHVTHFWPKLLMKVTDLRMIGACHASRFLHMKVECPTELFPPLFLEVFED
In short: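 HEK 293 TR-UAS-bla; agonist mode; 18 hrs, 37 C; CCF4, ex 405/em 460 and 530 nm; norm. T3 10 nM = 100%, DMSO = 0%; Hill fit → EC50, efficacy.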

COC1=CC(=O)O[C@@H](/C=C/c2ccc3c(c2)OCO3)C1
27.2%: max response [17]
inactive: Potency [1] | Potency [2] | Potency [3] | Potency [4] | Potency [5] | Potency [6] | Potency [7] | Potency [8] | Potency [9] | Potency [10] | Potency [11] | Potency [12] | outcome [13] | activation [14] -3.44% | Potency [15] | outcome [16] | Potency [18] | outcome [19] | Potency [20] | outcome [21] | outcome [22]
